Data on three molecules can be found in ChEMBL document CHEMBL1157539, “Thousands of chemical starting points for antimalarial lead identification” (Nature, 2010).

Holding throughout (type): functional
Assay [1] has as its system Plasmodium falciparum. The assay is described as follows: GSK_TCMDC: Inhibition of Plasmodium falciparum 3D7 in whole red blood cells, using parasite LDH activity as an index of growth. Test compounds present at 2uM.
The subject of assay [2] is Plasmodium falciparum. In words: GSK_TCMDC: Inhibition of Plasmodium falciparum Dd2 in whole red blood cells, using parasite LDH activity as an index of growth. Test compounds present at 2uM.
Assay [3] relates to HepG2. In words: GSK_TCMDC: Percent inhibition of human HepG2 cell line. Test compounds present at 10uM.

For orientation: Inhibition means the drop in the measured response relative to a control, in per cent. As to `COc1ccc(CCN(C)CCCCNC(=O)c2ccc(NC(=O)c3ccc(Cl)cc3)cc2)c(OC)c1`, the Inhibition was 87% in assay [1], 0% in assay [2] and 12% in assay [3].
On to `COc1ccc(-c2ncnc(C(F)(F)F)c2-c2ccc(Cl)cc2)c(O)c1`, for which the Inhibition in assay [1] is 100%; in assay [2] it was 22%; in assay [3] it was 1%.
As for `Cc1ccc(/C=C/C(=O)NC2CCC(N3CCC(c4ccccc4C)CC3)CC2)cc1F` (centres undefined), the Inhibition in assay [1] is given as 96%; in assay [2], 18%; in assay [3], 51%.
